AmpC detergent = blocks E. coli AmpC beta-lactamase in detergent assay. P00811. Potency, µM (doses to about 114 µM), for inactives: at the highest dose activity change, negative = inhibition, hits mostly inhibitors. hit rate 0.041% among 370,000. AmpC hydrolysis of nitrocefin, absorbance 480 nm, 0.01% Triton;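 further: 0% = no-compound wells and -100% = no-enzyme wells; nearly all actives have a fitted effect of over 25% in size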
Target sequence (P00811 whole entry, looked up): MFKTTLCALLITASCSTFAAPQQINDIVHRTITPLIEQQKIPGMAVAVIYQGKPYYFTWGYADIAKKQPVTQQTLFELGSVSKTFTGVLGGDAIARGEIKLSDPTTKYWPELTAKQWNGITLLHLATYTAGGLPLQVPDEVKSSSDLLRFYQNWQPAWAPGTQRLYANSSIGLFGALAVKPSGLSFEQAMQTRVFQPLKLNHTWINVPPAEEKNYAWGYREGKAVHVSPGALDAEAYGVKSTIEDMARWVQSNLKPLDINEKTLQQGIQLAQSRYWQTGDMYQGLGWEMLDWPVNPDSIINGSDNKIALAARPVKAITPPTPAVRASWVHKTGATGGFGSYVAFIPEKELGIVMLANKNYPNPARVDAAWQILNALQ
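20 mM phosphate pH 7.0 + 0.01% (detergent screen) or 0.0001% Triton X-100; 5.3 nM AmpC reagent; cpd preinc 15 min RT; nitrocefin (800 uM stock) to start; A480 q20 s × 4 min; Activity was normalised to no-enzyme and no-compound control wells.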
AmpC inh no detg = AmpC beta-lactamase inhibition without detergent. P00811. AmpC nitrocefin hydrolysis, absorbance 480 nm, 0.0001% Triton. Potency, µM (doses to about 57.1 µM), for the others: top-dose activity change, negative = inhibition, usual class: inhibitors. hit rate 0.52% among 330,000. AID 485341;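 further: plate controls were no compound for no effect and no enzyme for full effect; nearly all actives have a fitted effect of over 20% in size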
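AmpC (5.3 nM in the dispensed reagent) in 20 mM phosphate pH 7.0 with 0.01% (detergent screen) or 0.0001% Triton X-100 was preincubated with compounds for 15 min at room temperature. Nitrocefin was then added from an 800 uM solution, and hydrolysis was followed at 480 nm.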
Sm TGR block = S. mansoni TGR enzyme inhibition; purified TGR, DTNB reduction, TNB absorbance 405 nm; Potency, µM (highest dose often 114 µM), inactives show at the highest dose activity change, negative = inhibition, actives largely listed as inhibitors; hit rate 3% among 360,000; further: nearly all actives have a fitted effect of over 60% in size
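Kinetic colorimetric format: TGR-catalysed, NADPH-driven DTNB reduction monitored via TNB absorbance. Enzyme dispensed at 20 nM; compound exposure 15 min at room temperature before reaction start.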
RE007 growth inh = less growth of the S. pombe RE007 Vpr strain | S. pombe RE007 Vpr strain, BacTiter-Glo ATP luminescence, 24 h | Potency, µM (highest dose often 92.2 µM), inactives show top-dose activity change, negative = less growth, most hits filed as inhibitors | hit rate 0.21% among 360,000; active means well fitted falling curve with a large enough effect; inconclusive means small, poorly fitted or top-dose-only effect; inactive means no such curve, though single readings can be large or run the other way; further: nearly all actives have a fitted effect of over 50% in size
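Fission yeast RE007 carrying one integrated HIV-1 vpr copy, seeded at OD 0.01 in PMG+AL medium with 23 nL pinned compound. Grown 24 h at 30 degrees; viability read by BacTiter-Glo luminescence after 5 min.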
AMA1-RON2 inh = inhibitors of Plasmodium falciparum AMA1-RON2 interaction; AlphaScreen AMA1-biotinylated RON2 peptide binding; Potency, µM (series often up to 58.2 µM), inactives show at the top dose activity change, negative = inhibition, most hits filed as inhibitors; hit rate 0.2% among 360,000;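 further: 0% = vehicle wells and -100% = peptide control; nearly all actives have a fitted effect of over 45% in size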
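AMA1 (3D7) with his tag at 25 nM final met compounds first, then biotinylated RON2 peptide at 25 nM; detection used donor plus acceptor beads, 10 µg/mL apiece, read by AlphaScreen after 30 min at room temperature.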
The depositor's hits bear a star; ? = inconclusive; nt = no result given; [ ] = remark or other dose. Hits are enriched below; roughly 3.2% of the tested compounds scored in any of these assays. Unless noted, the call rests on the fitted dose curve; in most records, active means well fitted curve in the direction sought with a large enough effect; inconclusive means small, poorly fitted or top-dose-only effect, or another doubt; inactive means no such curve, though single readings can be large; an effect the other way counts as inactive or inconclusive. Unless noted, on the % scale 0 is the no-effect control and ±100 the full control effect; potency means the concentration at half of the fitted maximal effect.

SMILES | AmpC detergent | AmpC inh no detg | Sm TGR block | RE007 growth inh | AMA1-RON2 inh
CCCCC(=O)Nc1nnc(S(=O)(=O)N(C)Cc2ccc(Cl)cc2)s1 | 14% | nt | -1% | nt | nt
CC(C)n1c(=O)c(C=Nc2ccc(S(N)(=O)=O)cc2)c(O)n(Cc2ccco2)c1=O | -9% | 22µM* | -26% | -9% | 0%
CCCS(=O)(=O)c1c(S(=O)(=O)CCC)c2c(N)cccn2c1C(=O)c1ccccc1 | -1% | -25% | 50µM* | 12% | 4%
CC(=O)NN1C(=O)/C(=C\c2ccccc2)SC1=S | -9% | -16% | 10% | nt | 64%
CC[n+]1c(C)sc2sc3ccccc3c21 | ? | -2% | -24% | nt | nt
O=C(c1ccccc1)N1CCN(c2n[nH]c(=O)[nH]c2=O)CC1 | -4% | -7% | -6% | 3% | 7%
O=c1cc(CN2CCCc3ccccc32)nc2sccn12 | 1% | -18% | 28µM* | -2% | 9%
Cc1ccc(C)c(Cn2c(=O)cc(C)c3c(C)nn(C)c32)c1 | -5% | nt | 2% | nt | nt
CCCC(=O)NC(=S)Nc1ccccc1C(=O)OC | -14% | -25% | -32% | 16% | 9%
CCC(=O)N(CCC(c1ccc(C)cc1)c1ccco1)Cc1ccco1 (stereo unspecified) | 11% | 62% | 14µM* | -1% | -12%
CN1CCN(C(c2ccc(C(F)(F)F)cc2)c2ccc3cccnc3c2O)CC1 (stereo unspecified) | 0% | -1% | 0.32µM* | -9% | -24%
O=C(/C=C/c1ccco1)N1CCN(c2ccc(F)cc2)CC1 | 8% | 7% | 10µM* | 3% | -2%
O=C(O)c1ccccc1-c1c2cc(I)c(=O)c(I)c-2oc2c(I)c(O)c(I)cc12 | nt | nt | nt | -12%[18.4 µM] | 7.9µM*
CCN(CC)CCOC(=O)c1ccc(NC(=O)Cn2ncc3c([nH]c4ccc(C)cc43)c2=O)cc1 | 12% | nt | -1% | nt | nt
CCCc1nc2sc3c(c2c(=O)n1NC(=O)CCC(=O)OC)CCCC3 | 1% | 19% | 2% | -16% | -15%
Cc1ccc(OC(=O)c2snnc2C)cc1C | 22% | nt | -1% | nt | nt
N#CC(C#N)=C1c2cc(S(=O)(=O)NCCO)ccc2-c2ccc(S(=O)(=O)NCCO)cc21 | -8% | -24% | 4.5µM* | 1% | -6%
COCCCNC(=O)c1ccc(-c2nc(CS(=O)(=O)c3ccc(C)cc3)c(C)o2)cc1 | 20% | nt | 25µM* | nt | nt
N#CC(C#N)=Cc1ccc(N2CCCC2)cc1 | 0% | -18% | -2% | -7% | 6%
CC1CCCC(NC(=O)NC(=O)CCl)C1C (stereo unspecified) | 15% | -1% | 2.8µM* | -8% | -8%
CCc1ccc2c(c1)c(=O)c(C(=O)c1ccccc1)cn2CC(=O)Nc1ccc(C)c(Cl)c1 | -4% | nt | -13% | nt | nt
CN(Cc1ccccc1)C(=O)c1nc[nH]c1C(=O)N1CCc2ccccc2C1 | -7% | 0% | 35µM* | 11% | 3%
N#CC(C#N)=C1c2cc(S(N)(=O)=O)ccc2-c2ccc(S(N)(=O)=O)cc21 | -14% | -10% | 4.5µM* | -24% | -22%
O=C(NC1CC1)c1ccc2snnc2c1 | -6% | -17% | nt | -13% | 15%
Cn1c(=O)n(C)c2cc(NC(=O)CCl)ccc21 | ? | -4% | 18µM* | 4% | -5%
SMILES | AmpC detergent | AmpC inh no detg | Sm TGR block | RE007 growth inh | AMA1-RON2 inh
Cc1cccc(-n2nnnc2S(C)(=O)=O)c1 | 3% | nt | 2.5µM* | nt | nt
Cc1ccc(NC(=O)CCN2C(=O)c3ccccc3Sc3ncccc32)cc1 | -1% | 10% | 13µM* | -14% | 0%
COc1ccc(N(Cc2ccccc2)C(=O)c2nc(S(C)(=O)=O)ncc2Cl)cc1 | 13% | nt | 5.6µM* | nt | nt
CCOc1cc(C(=O)OCC(=O)NCc2ccco2)cc(OCC)c1OCC | ? | -3% | 25µM* | 1% | -4%
COc1ccccc1C1C(C(=O)c2cc3ccccc3o2)=C(O)C(=O)N1CCN1CCOCC1 (stereo unspecified) | ? | 15% | 40µM* | -11% | 22%
O=c1c2ccccc2sn1-c1ccccc1F | nt | nt | nt | 35µM* | 0%
COc1ccccc1-c1noc(CCCC(=O)NCc2ccco2)n1 | 9% | nt | -27% | nt | nt
COc1ccc2ccc3c(c2c1)N=C[C@]1(O3)N(C)c2ccccc2C1(C)C | ? | -45% | 28µM* | -16% | ?
COc1ccccc1-c1nc(S(=O)(=O)c2ccccc2)c(N2CCCCC2)o1 | -6% | -15% | 0.79µM* | 1% | -15%
Cc1nc2nc(NC(=O)c3ccc(C(C)(C)C)cc3)[nH]n2c(=O)c1C | 19% | nt | -5% | nt | nt
CCC(Sc1nc2ncccc2o1)C(=O)Nc1cccc(C)c1 (stereo unspecified) | 5% | nt | 1% | nt | nt
N#Cc1nc(COc2ccccc2F)oc1NCc1ccc(F)cc1 | -2% | -27% | 25µM* | -4% | -17%
Cc1nc2c(c(C)c1CCC(=O)N1CCN(c3ccccc3)CC1)c(=O)n(C)c(=O)n2C | -2% | nt | -6% | nt | nt
O=C1ON=C(c2cccc([N+](=O)[O-])c2)/C1=C/c1ccc(O)cc1 | ? | -29% | 10µM* | -6% | -25%
COc1cccc(-n2nnnc2S(C)(=O)=O)c1 | 0% | -14% | 2.8µM* | -20% | -1%
COc1cc(CNCC(C)C)c(Br)cc1OCC(=O)NCc1ccccc1 | 0% | 4% | 28µM* | -13% | 4%
CC(=O)Nc1ccc(NC(=O)c2nc(S(=O)(=O)Cc3ccccc3)ncc2Cl)cc1 | -12% | 12% | 5µM* | -1% | -2%
O=C(CSc1nc2cccnc2n1Cc1ccccc1)N1CCCC1 | -6% | -7% | 3% | -5% | -10%
COC(=O)c1cccc(CN2C(=O)SC(Nc3ccccc3C)C2=O)c1 (stereo unspecified) | 16% | nt | 4% | nt | nt
O=C1CC(c2ccccc2)Sc2nc3ccccc3n21 (stereo unspecified) | 2% | -36% | 7% | -9% | -12%
CCCCn1c(N)c(N(CC(C)C)C(=O)CN2C(=O)NC3(CC(C)CC(C)(C)C3)C2=O)c(=O)[nH]c1=O (stereo unspecified) | -10% | 35µM* | -7% | -24% | -10%

From PubChem
